KinaseGlo FLuc: Counterscreen for Luciferase (Kinase-Glo TM) Inhibition; Kinase-Glo luciferase, ATP luminescence, 8 min; Potency, µM (highest dose often 38.3 µM), inactives show top-dose activity change, negative = inhibition, hits mostly inhibitors; hit rate 0.28% among 200,000; AID 1379, 2008; also: % is scaled to controls: 0 for no effect and ±100 for the full control effect; nearly all actives have a fitted effect of over 60% in size
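Luminescence was the read-out, taken after 8-minute incubation at ambient temperature. Luciferase turned over luciferin with 10 uM ATP in imidazole pH 7.2 buffer containing KCl, MgCl2, Tween 20 and BSA.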
Rab9 prom act: qHTS Assay for Rab9 Promoter Activators; Potency, µM (highest dose often 9.22 µM), for inactives: top-dose activation, negative = inhibition, hits mostly activators; Huh7 Rab9 promoter-luciferase reporter, luminescence, 24 h; hit rate 2.8% among 320,000; also: % of control where 0% means no effect; nearly all actives have a fitted effect of over 60% in size
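Huh7 cells stably carrying a Rab9 promoter-luciferase reporter, 1500 cells per well in OP-MEM I with 10% FBS, treated with compound 24 hours at 37C. Luciferase activity read by luminescence after 10 minutes with Amplite reagent.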
ELG1 genotoxic: qHTS screen for small molecules that induce genotoxicity in human embryonic kidney (HEK293T) cells expressing luciferase-tagged ELG1; Potency, µM (series often up to 46 µM), inactives show at the top dose activity change, positive = activation, usual class: activators; hit rate 1.3% among 330,000; HEK293T ELG1-luciferase reporter, luminescence, 16 h; also: % of control where 0% means no effect; nearly all actives have a fitted effect of over 60% in size
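DMSO vehicle served as control against compound-treated ELG1-luciferase HEK293T cells; exposure lasted 16 hr at 37 °C and 5% CO2, followed by ONE-Glo luminescence detection after 30 min.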
FLuc counter: qHTS profiling assay for firefly luciferase inhibitor/activator using purifed enzyme and Km concentrations of substrates (counterscreen for miR-21 project) | Luciferin 4-monooxygenase (Photinus pyralis), P08659 | purified FLuc, Km substrates, luminescence inhibition | Potency, µM (titrated, usually from 57.5 µM), without a hit: at the highest dose activity change, negative = inhibition, most hits filed as inhibitors | hit rate 6.9% among 360,000 | AID 588342, 2011;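 also: plate controls were vehicle for no effect and reference inhibitor for full effect; nearly all actives have a fitted effect of over 55% in size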
Target sequence (P08659 whole entry, looked up): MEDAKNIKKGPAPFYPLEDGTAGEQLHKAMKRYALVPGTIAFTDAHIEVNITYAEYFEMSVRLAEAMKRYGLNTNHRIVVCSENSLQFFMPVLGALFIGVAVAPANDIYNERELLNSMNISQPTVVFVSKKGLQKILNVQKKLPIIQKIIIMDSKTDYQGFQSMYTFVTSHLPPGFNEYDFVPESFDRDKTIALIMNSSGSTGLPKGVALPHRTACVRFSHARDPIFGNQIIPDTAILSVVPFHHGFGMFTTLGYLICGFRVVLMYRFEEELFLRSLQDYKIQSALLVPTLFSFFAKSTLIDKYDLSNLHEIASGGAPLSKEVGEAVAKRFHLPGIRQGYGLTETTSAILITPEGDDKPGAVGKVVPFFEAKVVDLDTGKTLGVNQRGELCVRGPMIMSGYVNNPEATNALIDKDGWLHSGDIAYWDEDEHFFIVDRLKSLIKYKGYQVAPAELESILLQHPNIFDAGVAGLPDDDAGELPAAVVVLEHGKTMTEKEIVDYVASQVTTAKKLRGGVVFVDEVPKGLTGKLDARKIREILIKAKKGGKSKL
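Purified P. pyralis luciferase (10nM final) with 10uM D-luciferin and 10uM ATP (Km levels) in 50mM Tris acetate pH 7.5, 10mM Mg acetate, 0.01% Tween-20, 0.05% BSA; qHTS 6-point titration, ~60 µM downward; luminescence read.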
NPC1 prom act: qHTS Assay for NPC1 Promoter Activators. Huh7 NPC1 promoter luciferase reporter, 24 h. Potency, µM (series often up to 9.22 µM), without a hit: top-dose activation, hits mostly activators. hit rate 2.4% among 320,000. AID 485313, 2010; also: % of control where 0% means no effect; nearly all actives have a fitted effect of over 60% in size
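In 1536-well qHTS, Huh7 cells harboring an NPC1 promoter–luciferase construct received compound for 24 h; activation was quantified by luminescence following luciferase reagent addition.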
SMN2 splice up: qHTS Assay for Enhancers of SMN2 Splice Variant Expression. HEK293 SMN2-luciferase splicing reporter, luminescence, 30-36 h. hit rate 2.8% among 210,000. Potency, µM (top dose mostly 46.1 µM), without a hit: top-dose activity change, positive = activation, actives largely listed as activators. AID 1458, 2008; also: % of control where 0% means no effect; nearly all actives have a fitted effect of over 55% in size
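HEK293 cells carry an SMN2 […]–luciferase reporter in which exon 7 inclusion puts luciferase in frame. Cells were plated 10-12 h before compound addition, then incubated 30-36 h at 37C. ONE-Glo luminescence was read; sodium butyrate at 4.5 mM final served as control.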
* = called active by the depositor; u = inconclusive; x = no result shown; [ ] = dose if it differs, or a comment. Compounds with a hit are over-represented: about 7.3% of the library has one in this group of screens. Calls follow the shape of the dose curve; as a rule, active = well fitted curve in the direction sought with a large enough effect; inconclusive = small, poorly fitted or top-dose-only effect, or another doubt; inactive = no such curve, though single readings can be large; an effect the other way counts as inactive or inconclusive. Potency is read from the fitted curve at half-maximal effect.

SMILES	KinaseGlo FLuc	Rab9 prom act	ELG1 genotoxic	FLuc counter	NPC1 prom act	SMN2 splice up
N#Cc1c(SCC(=O)Nc2nc3ccc(Br)cc3s2)sc2c(O)cc(=O)[nH]c12	x	26%	0%	u	26%	x
NC(=O)c1c(NC(=O)c2ccccc2)sc2c1CCc1ccccc1-2	-9%	3.5µM*	6.5µM*	2.1µM*	4.5µM*	u
O=C(Nc1cccc([N+](=O)[O-])c1)C(=O)N1CCCCC1	-26%	1.3µM*	u	u	u	18µM*
c1ccc(-c2cc3ccccc3[nH]2)cc1	x	u	u	19µM*	u	x
CCC(=O)Nc1cc(C(=O)OCC(=O)c2ccc(Cl)cc2Cl)ccc1C	-3%	-1%	-2%	2.1µM*	-4%	17%
COc1ccc(C(=O)COC(=O)c2nn(C)cc2Cl)cc1	x	22%	u	17µM*	24%	x
C=CC(C1=CC(=O)C(OC)=CC1=O)c1ccccc1 (stereo unspecified)	-4%	x	x	x	x	1%
CCN(CC)S(=O)(=O)c1ccc2nc(NC(=O)c3ccco3)sc2c1	-2%	8%	4%	19µM*	16%	12%
N#Cc1ccc(CS(=O)(=O)c2nc3ccccc3s2)cc1	-1%	x	x	x	x	4%
Cc1cccc(N2CCN(C(=O)c3cccn4c(=O)c5cc(Cl)ccc5nc34)CC2C)c1 (stereo unspecified)	x	x	x	0%	x	x
COc1ccc(NC(=O)/C(C#N)=C/c2cc(C)n(-c3ccc(N4CCOCC4)c([N+](=O)[O-])c3)c2C)cc1	3%	-25%	-8%	1%	-18%	-66%
Cc1ccc(N2CCN(C(=O)c3c4c(nc5ccccc35)C(=O)N(C3CCCCC3)C4)CC2)c(C)c1	x	x	x	6%	x	x
O=C(Cc1cccs1)Nc1ccccc1NC(=O)Cc1cccs1	-2%	-2%	-2%	0%	-1%	29%
CC(=O)c1ccc2c3c(cccc13)C(=O)N(CCc1ccccc1)C2=O	-2%	4µM*	-4%	11µM*	4µM*	x
COc1ccc(C(C(C(=O)c2ccco2)N2CCOCC2)N2CCOCC2)cc1 (stereo unspecified)	-3%	-7%	2%	13µM*	0%	-2%
COc1cccc2cc(-c3nc4ccccc4o3)c(=O)oc12	-17%	5%	21µM*	2.7µM*	2%	25%
COc1cc2ccc([C@H](C)NCC#N)cc2cc1OC	-2%[7.66 µM]	x	x	x	x	-7%[9.22 µM]
COc1cc2c3cc1Oc1c(OC)c(OC)cc4c1[C@@H](Cc1ccc(O)c(c1)Oc1ccc(cc1)C[C@@H]3N(C)CC2)CN(C)C4	-1%[7.66 µM]	x	x	x	x	1%[9.22 µM]
CC1CCN(S(=O)(=O)c2ccc3c(c2)CCN3C(=O)Nc2ccccc2Br)CC1	x	x	x	3%	x	9%
CCOC(=O)c1ccc2nc(NC(C)=O)sc2c1	0%	2.2µM*	u	u	u	13µM*
Cc1cc(C)cc(NC(=O)COC(=O)CCCNC(=O)c2ccc(Cl)cc2)c1	-1%	-5%	-1%	12µM*	0%	16%
O=C(O)c1ccc(N2C(=O)CC(N3CCN(c4ccc(Cl)cc4)CC3)C2=O)cc1 (stereo unspecified)	x	0%	-4%	1%	0%	x
Cc1cc(C(F)(F)F)c(C#N)c(N2CCOCC2)n1	0%	-2%	0%	1%	-3%	-10%
COc1cc2c(cc1OC)-c1cc(Nc3cccc(F)c3)nc(=O)n1CC2	x	5%	9%	u	-5%	x
COc1cccc(CNC(=O)c2ccncc2)c1	x	0%	-5%	17µM*	4%	x
Cc1ccc(C(=O)N2CCN(c3ccccc3F)CC2)cc1NC(=O)c1nsc2ccccc12	x	x	x	-13%	x	x
COC(=O)c1ccccc1NC(=O)Nc1ccc(C(=O)N2CCCC2)cc1	-11%	1%	-2%	2%	9%	-7%
c1cc(CSc2ncnc3nc[nH]c23)ccn1	-5%[7.66 µM]	x	x	x	x	-7%[9.22 µM]

High-throughput results as filed in PubChem.
